This is a sample that favours compounds with a hit; in the whole collection about 0.84% have one here.
PPARg SRC-2 ag = promotes SRC-2 coactivator recruitment by human PPARgamma | P37231 | PPARgamma LBD-SRC-2 recruitment, biochemical | activation, % at 8 µM | 200,000 tested, 0.34% active
Target sequence (P37231 whole entry, looked up, the tested form may be a part): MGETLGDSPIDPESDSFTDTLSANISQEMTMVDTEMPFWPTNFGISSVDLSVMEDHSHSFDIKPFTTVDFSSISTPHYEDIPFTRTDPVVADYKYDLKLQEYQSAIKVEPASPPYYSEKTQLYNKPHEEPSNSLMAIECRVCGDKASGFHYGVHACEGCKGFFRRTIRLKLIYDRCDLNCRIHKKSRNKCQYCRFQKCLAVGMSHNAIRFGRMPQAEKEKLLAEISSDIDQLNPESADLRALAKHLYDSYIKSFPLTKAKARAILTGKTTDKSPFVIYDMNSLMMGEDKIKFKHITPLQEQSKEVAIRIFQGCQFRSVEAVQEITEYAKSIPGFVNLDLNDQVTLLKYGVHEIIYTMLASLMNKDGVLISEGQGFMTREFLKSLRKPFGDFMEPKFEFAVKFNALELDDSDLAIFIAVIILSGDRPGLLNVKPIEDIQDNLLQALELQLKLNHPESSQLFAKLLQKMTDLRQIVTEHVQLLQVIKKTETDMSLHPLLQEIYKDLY
SRC1 TRFRET art = counter-screen for PPARgamma SRC-1 recruitment agonists: TR-FRET artefact; TR-FRET ratio at 8 µM; 99,000 tested, 0.34% active; TR-FRET detection artefact counter-screen, emission ratio; active compounds read high; AID 1051; in the data active = TR-FRET ratio above about 2300
TR-FRET SRC-2 ct = flags TR-FRET format artefacts in PPARgamma SRC-2 recruitment agonist screen; 200,000 tested, 0.4% active; TR-FRET ratio at 8 µM; TR-FRET artefact counter-screen; active compounds read high; in the data active = TR-FRET ratio above about 2000
SRC3 TRFRET art = counter-screen for PPARgamma SRC-3 recruitment agonists: TR-FRET artefact; TR-FRET ratio at 8 µM; PPARgamma/SRC-3 format; active compounds read high; 99,000 tested, 0.39% active; AID 1048; in the data active = TR-FRET ratio above about 2000
PPARg SRC-1 ag = agonists of human PPARgamma SRC-1 coactivator recruitment; AID 631; PPARgamma-SRC-1 coactivator recruitment biochemical assay; 200,000 tested, 0.41% active; activation, % at 8 µM; in the data active = activation above about 19%
PPARg SRC-3 ag = promotes SRC-3 coactivator recruitment by human PPARgamma | biochemical PPARgamma/SRC-3 coactivator recruitment assay | 200,000 tested, 0.26% active | activation, % at 8 µM; in the data active = activation above about 23%
PPARg SRC2 ag = confirmation of agonists of SRC-2 recruitment by human PPARgamma; shares compounds with PPARg SRC-3 ag; biochemical SRC-2 recruitment by PPARgamma; activation, % at 8 µM; 790 tested, 52% active; AID 1297
PPARg SRC1 conf = confirmation of agonists of SRC-1 recruitment by human PPARgamma. shares compounds with PPARg SRC-3 ag. PPARgamma–SRC-1 coactivator recruitment biochemical assay. activation, % at 8 µM. 790 tested, 43% active. AID 1300; in the data active = activation above about 20%
PPARg SRC3 ag = confirmation of agonists of SRC-3 recruitment by human PPARgamma. shares compounds with PPARg SRC-3 ag. biochemical PPARgamma-SRC-3 coactivator recruitment, agonist mode. activation, % at 8 µM. 790 tested, 29% active; in the data active = activation above about 24%
A number is an active result. Cut-off read from the data, not from the text of the source, unless noted: active = activation above about 22%; inactive = the rest.

For Clc1cccc(-c2ccc(C=Nc3ccc(N4CCOCC4)cc3)o2)c1Cl the results were PPARg SRC-2 ag 27, SRC1 TRFRET art 2633, TR-FRET SRC-2 ct 2206, SRC3 TRFRET art inactive, PPARg SRC-1 ag 24, PPARg SRC-3 ag inactive, PPARg SRC2 ag 36, PPARg SRC1 conf 29 and PPARg SRC3 ag inactive.
`CCN(C(=O)c1ccco1)c1nc(CC(=O)Nc2ccc(Cl)cc2)cs1` gave PPARg SRC-2 ag inactive, TR-FRET SRC-2 ct inactive, PPARg SRC-1 ag inactive and PPARg SRC-3 ag inactive.
For CC1CCCCC1NC(=O)COC(=O)COc1ccccc1Cl (stereo not drawn) the results were PPARg SRC-2 ag inactive, SRC1 TRFRET art inactive, TR-FRET SRC-2 ct inactive, SRC3 TRFRET art inactive, PPARg SRC-1 ag inactive and PPARg SRC-3 ag inactive.
S=c1[nH]nc(-c2cc(-c3ccco3)[nH]n2)n1-c1ccccc1 was read as PPARg SRC-2 ag inactive, TR-FRET SRC-2 ct inactive, PPARg SRC-1 ag inactive, PPARg SRC-3 ag 27, PPARg SRC2 ag 23, PPARg SRC1 conf inactive and PPARg SRC3 ag inactive.
`COc1ccc(-c2cn3cccnc3n2)cc1Br` gave PPARg SRC-2 ag inactive, SRC1 TRFRET art inactive, TR-FRET SRC-2 ct inactive, SRC3 TRFRET art inactive, PPARg SRC-1 ag inactive and PPARg SRC-3 ag inactive.
Screening COc1cc(OC)cc(C(=O)N2CCC(n3c(C)nc4cc(F)ccc43)CC2)c1 returned PPARg SRC-2 ag inactive, TR-FRET SRC-2 ct inactive, PPARg SRC-1 ag inactive and PPARg SRC-3 ag inactive.
`CN1/C(=C\C=N\O)C(C)(C)c2ccccc21` gave PPARg SRC-2 ag inactive, SRC1 TRFRET art inactive, TR-FRET SRC-2 ct inactive, SRC3 TRFRET art inactive, PPARg SRC-1 ag inactive and PPARg SRC-3 ag inactive.
For COC(=O)c1cc(Br)c(=O)n(-c2nccs2)c1 the results were PPARg SRC-2 ag 56.6, TR-FRET SRC-2 ct 2990, PPARg SRC-1 ag 37.0, PPARg SRC-3 ag 73.6, PPARg SRC2 ag 22.4, PPARg SRC1 conf inactive and PPARg SRC3 ag inactive.
Screening CC(=O)c1sc(NC(=O)C2COc3ccccc3O2)nc1C (stereo not drawn) returned PPARg SRC-2 ag 27, TR-FRET SRC-2 ct 2016, PPARg SRC-1 ag 20, PPARg SRC-3 ag 28, PPARg SRC2 ag 24, PPARg SRC1 conf inactive and PPARg SRC3 ag inactive.
`O=C(O)CCC(=O)Nc1cccc(C(=O)Nc2ccc(Br)cc2)c1` gave PPARg SRC-2 ag inactive, SRC1 TRFRET art inactive, TR-FRET SRC-2 ct inactive, SRC3 TRFRET art inactive, PPARg SRC-1 ag inactive and PPARg SRC-3 ag inactive.
For O=C(Nc1nc(-c2nc3ccccc3s2)cs1)c1ccc(S(=O)(=O)N2CCOCC2)cc1 the results were PPARg SRC-2 ag inactive, TR-FRET SRC-2 ct inactive, PPARg SRC-1 ag inactive and PPARg SRC-3 ag inactive.
`O=C(Nc1cccnc1)c1sc(Nc2ccccc2F)nc1-c1ccccc1` gave PPARg SRC-2 ag 48, SRC1 TRFRET art 3447, TR-FRET SRC-2 ct 3029, SRC3 TRFRET art 3407, PPARg SRC-1 ag 50, PPARg SRC-3 ag 31, PPARg SRC2 ag 68, PPARg SRC1 conf 50 and PPARg SRC3 ag 46.
`O=C(CSc1nnc(COc2cccc3cccnc23)o1)N1CCc2ccccc21` gave PPARg SRC-2 ag inactive, TR-FRET SRC-2 ct inactive, PPARg SRC-1 ag 20, PPARg SRC-3 ag inactive, PPARg SRC2 ag inactive, PPARg SRC1 conf inactive and PPARg SRC3 ag inactive.
For O=C(Cc1ccccc1[N+](=O)[O-])NCc1ccco1 the results were PPARg SRC-2 ag inactive, SRC1 TRFRET art inactive, TR-FRET SRC-2 ct inactive, SRC3 TRFRET art inactive, PPARg SRC-1 ag inactive and PPARg SRC-3 ag inactive.
Cc1nc2scc(-c3ccccc3)c2c(=O)n1N=C1C=CC(=O)C=C1 was read as PPARg SRC-2 ag 25.7, SRC1 TRFRET art inactive, TR-FRET SRC-2 ct inactive, SRC3 TRFRET art inactive, PPARg SRC-1 ag 39.4, PPARg SRC-3 ag 35.2, PPARg SRC2 ag 39.0, PPARg SRC1 conf 37.7 and PPARg SRC3 ag 30.6.
`CC(Sc1nnc(-c2ccc(Cl)cc2Cl)n1Cc1ccccc1)C(=O)Nc1nccs1` (stereo not drawn) gave PPARg SRC-2 ag inactive, TR-FRET SRC-2 ct inactive, PPARg SRC-1 ag 37, PPARg SRC-3 ag inactive, PPARg SRC2 ag inactive, PPARg SRC1 conf 28 and PPARg SRC3 ag 26.
